# APE1 inh – qHTS Assay for Inhibitors of the Human Apurinic/apyrimidinic Endonuclease 1 (APE1). DNA repair nuclease/redox regulator APEX1 (Homo sapiens), P27695. recombinant APE1, TAMRA/BHQ-2 abasic DNA cleavage fluorescence. Potency, µM (top dose mostly 65.8 µM), for inactives: top-dose activity change, negative = inhibition, hits mostly inhibitors. 350,000 tested, 0.35% active. AID 2517, 2012;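 also: plate controls were vehicle for no effect and reference inhibitor for full effect; nearly all actives have a fitted effect of over 55% in size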
#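 APE1 at 0.75 nM preincubated 15 min at room temperature with compound. Reaction then started with 50 nM double-stranded THF-abasic substrate labelled with TAMRA/BHQ-2, and 525/598 nm fluorescence read kinetically. Activity taken as third-minus-first read difference, normalized to DMSO and NSC13755 controls.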
# RGS12 GoLoco inh – qHTS Assay for Inhibitors of RGS12 GoLoco Motif Activity (Red Fluorophore); Gai1:RGS12 GoLoco peptide FP, rhodamine, 10 min; Potency, µM (top dose mostly 61.6 µM), for the others: top-dose activity, negative = inhibition, actives largely listed as inhibitors; 230,000 tested, 0.44% active; active = well fitted inhibition curve with a large enough effect, not every such curve was filed as active; inactive = no such curve, though single readings can be large or run the other way; also: nearly all actives have a fitted effect of over 30% in size
# Target sequence (P63096 whole entry, looked up): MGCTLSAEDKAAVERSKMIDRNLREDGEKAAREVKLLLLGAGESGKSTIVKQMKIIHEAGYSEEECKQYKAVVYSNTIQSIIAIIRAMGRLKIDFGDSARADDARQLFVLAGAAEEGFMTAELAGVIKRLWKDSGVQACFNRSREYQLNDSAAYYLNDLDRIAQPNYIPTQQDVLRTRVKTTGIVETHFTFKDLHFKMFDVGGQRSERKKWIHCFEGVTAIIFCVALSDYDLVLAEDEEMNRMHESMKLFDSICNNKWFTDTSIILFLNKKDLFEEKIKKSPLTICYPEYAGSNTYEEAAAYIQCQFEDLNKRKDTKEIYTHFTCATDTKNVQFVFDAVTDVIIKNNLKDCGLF
# TR SRC2 fluor cs – Total Fluorescence Counterscreen for Inhibitors of the Interaction of Thyroid Hormone Receptor and Steroid Receptor Coregulator 2. TRb/SRC2 Texas Red total fluorescence interference. Potency, µM (top dose mostly 106 µM), for the others: at the top dose fluorescence change, negative = quenching. 280,000 tested, 0.29% active. AID 1479, 2009; active = well fitted curve in either direction with a large enough effect; inconclusive = small, poorly fitted or top-dose-only effect
#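 Human TRb ligand-binding domain at 0.6 uM with 20 nM Texas Red SRC2 peptide in Tris buffer containing 1 uM T3 and 5% DMSO, incubated with compound 5 h at ambient temperature. Total fluorescence (555/632 nm) calculated as parallel + 2 × perpendicular.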
# RECQ1 inh-1 – qHTS Assay for Inhibitors of RecQ-Like Dna Helicase 1 (RECQ1). ATP-dependent DNA helicase Q1 (Homo sapiens), P46063. RECQ1 DNA unwinding, red fluorescence kinetic read. Potency, µM (titrated, usually from 57.3 µM), for the others: at the top dose activity, negative = inhibition, most hits filed as inhibitors. 240,000 tested, 0.54% active. AID 2549, 2010;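 also: plate controls were vehicle for no effect and no enzyme for full effect; nearly all actives have a fitted effect of over 30% in size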
#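 50 nM RECQ1T1 preincubated 15 min with compound in Tris pH 8.0 buffer with MgCl2, DTT, Tween-20 and 2.5 ug/ml poly(dI-dC); started with 200 nM TAMRA/BHQ-2 forked duplex and 2 mM ATP. Unwinding read as fluorescence (525/598 nm), two reads 2 h apart.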
# BLM inh – qHTS Assay for Inhibitors of Bloom's syndrome helicase (BLM); RecQ-like DNA helicase BLM (Homo sapiens), P54132; recombinant BLM DNA unwinding, fluorescence dequenching; Potency, µM (highest dose often 56.1 µM), for the others: at the highest dose activity change, negative = inhibition, actives largely listed as inhibitors; 350,000 tested, 0.2% active;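 also: plate controls were vehicle for no effect and no enzyme for full effect; nearly all actives have a fitted effect of over 35% in size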
# TRb SRC2 PPI – qHTS for Inhibitors of the Interaction of Thyroid Hormone Receptor and Steroid Receptor Coregulator 2. TRbeta-SRC2 peptide binding, fluorescence polarization; receptor liganded with 1 µM T3. Potency, µM (series often up to 106 µM), for inactives: at the top dose activity change, negative = inhibition, actives largely listed as inhibitors. 280,000 tested, 0.065% active. AID 1469, 2008;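 also: plate controls were bound peptide for no effect and peptide without receptor for full effect; nearly all actives have a fitted effect of over 50% in size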
#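 A fluorescence polarization screen tested compounds at multiple concentrations against complex formation between 0.6 uM TRb ligand-binding domain and 20 nM Texas Red SRC2 peptide, with 1 uM T3 present; readout after 5 hr.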
# RECQ1 inh-2 – Confirmation qHTS Assay for Inhibitors of RecQ-Like Dna Helicase 1 (RECQ1) - Round 2 Cherry Picks; recombinant RECQ1 DNA unwinding, red fluorescence; AID 504841, 2011; Potency, µM (titrated, usually from 119 µM), without a hit: at the top dose activity, negative = inhibition, most hits filed as inhibitors; 1,100 tested, 15% active; shares compounds with RECQ1 inh-1; also: nearly all actives have a fitted effect of over 50% in size
# Numbers without * were called inactive; i = inactive; ? = inconclusive; nt = no result given. Compounds with a hit are over-represented: about 0.9% of the library has one in this group of screens. Unless noted, calls follow the shape of the dose curve; as a rule, active = well fitted curve in the direction sought with a large enough effect; inconclusive = small, poorly fitted or top-dose-only effect, or another doubt; inactive = no such curve, though single readings can be large; an effect the other way counts as inactive or inconclusive. Unless noted, % is scaled to controls: 0 for no effect and ±100 for the full control effect; potency is read from the fitted curve at half-maximal effect.
SMILES,APE1 inh,RGS12 GoLoco inh,TR SRC2 fluor cs,RECQ1 inh-1,BLM inh,TRb SRC2 PPI,RECQ1 inh-2
COC(=O)c1cc2c(-c3ccccc3)c(C)c3ccccn3c-2c1C(=O)OC,-6%,37%,1%,-27%,-15%,-10%,nt
CCN(CC)c1ccc(NC(=O)c2cc3c(=O)n4cccc(C)c4nc3n2C)c(C)c1,nt,nt,4%,nt,1%,-5%,nt
CCCCC(=O)N/N=C/c1ccc(-c2ccc([N+](=O)[O-])cc2)o1,1%,25%,-3%,-6%,-3%,-5%,nt
Cc1ccc(-n2nc(-c3ccco3)cc2C(=O)O)cc1,?,-9%,0%,20µM*,0%,5%,?
O=C(NCc1noc2ccccc12)Nc1ccc(F)cc1F,nt,nt,3%,nt,2%,-3%,nt
CCCN(CCC)C(=O)c1ccc2c(=O)n(Cc3ccco3)c(=S)[nH]c2c1,?,19%,-3%,?,?,4%,-15%
CCc1ccccc1N1C(=O)N(Cc2cc(=O)n3ccccc3n2)c2ccccc2S1(=O)=O,nt,nt,-2%,nt,-3%,-3%,nt
Cc1ccc(S(=O)(=O)Nc2ccc(-c3nnc(SCc4ccccc4Cl)o3)cc2)cc1,2%,17%,0%,-2%,-15%,-5%,nt
c1ccc(Cn2nnc3c(N4CCCCCC4)ncnc32)cc1,8%,14%,1%,?,1%,-18%,-12%
COc1cc(NC(=O)C2CCN(S(=O)(=O)c3cccc4nonc34)CC2)cc(OC)c1,12%,-3%,1%,16µM*,-2%,-6%,-2%
CC(C[N+](C)(C)C)OC(=O)C1(c2ccccc2)CCCC1 (stereo unspecified),19%,-22%,-1%,25%,-16%,4%,nt
COc1cc(Cl)c(C)cc1NC(=O)CSCC#N,5%,18%,2%,i,1%,-4%,nt
Cc1ccc(CSc2nnc(-c3ccc(NS(=O)(=O)c4ccccc4)cc3)o2)cc1,-10%,-2%,-24%,?,-4%,7%,-22%

# From PubChem BioAssay
